Data taken from ChEMBL document CHEMBL3988442, “University of Dundee, Small-Polar-MMV Screening Library” (2021).
Among all 48,000 compounds or so, about 13,000 (27%) showed an effect of 50% or more. This is one part of the list.

tested on: Wolbachia pipientis; experiment: Anti-Wolbachia Cell-Based Screen; assay type: functional; parameters: scale not given: in the data most compounds retested in dose-response had high values; conditions: 5 µM

Row | Structure (SMILES) | Percent Effect
1 | CNS(=O)(=O)c1ccc(C(=O)N2CCCC2c2ccncc2)o1 (stereo not drawn) | 101.5%
2 | O=C(Nc1cccn(CC(F)(F)F)c1=O)c1ccncc1F | -0.2014%
3 | CC(C)(CNc1ccc(S(=O)(=O)C(F)F)cc1)N1CCOCC1 | 2.444%
4 | CC(C)N1CCn2c(COCC3CCOCC3)cnc2C1C.O=C(O)C(F)(F)F (stereo not drawn) | 6.159%
5 | Cc1cc(NC(=O)NCCc2ccsc2)n(C)n1 | 2.6%
6 | CCN(CC)C1(Cc2cc(CC(C)C)on2)COC1 | -8.16%
7 | Cc1c(NCc2cccc(C#N)c2)cccc1S(=O)(=O)NC1CC1 | -25.48%
8 | O=C(c1cnc(-c2ncccn2)s1)N1CCCC(n2cccn2)C1 (stereo not drawn) | 84.63%
9 | Cc1noc(C)c1C(C)C(=O)N1CCCN(C)c2ccc(Cl)cc21 (stereo not drawn) | 111.8%
10 | Cc1cc(=O)n2nc(Oc3ccc(Cl)c(C)c3)sc2n1 | 81.92%
11 | Cc1noc(C)c1CN1CC2(CCN(C(=O)c3c[nH]cn3)C2)CC1=O (stereo not drawn) | -8.686%
12 | Cc1nc(C(NC(=O)CC(F)(F)F)c2ccc(Cl)cc2)no1 (stereo not drawn) | 0.7806%
13 | COCCN(c1ccncc1)S(=O)(=O)c1cc(C)cc(F)c1 | -2.462%
14 | O=C(c1ccco1)N1CCc2c(nc(-c3ccncc3)[nH]c2=O)C1 | 13.85%
15 | CSc1ccc(C(=O)N2C[C@H]3CC[C@@H]2CN(Cc2ccccc2)C3)cc1 | 17.05%
16 | O=C(CN(Cc1ccco1)C1CC1)N1CCCCCC1 | 130.6%
17 | Cc1cc(S(=O)(=O)Nc2cccc(OC(F)F)c2)sc1C(=O)O | -5.292%
18 | COc1cccc(COCC(O)CN(C)c2ccc(C)cc2C)c1 (stereo not drawn) | 0.5373%
19 | CCc1[nH]ncc1C(=O)N1CCCC(n2ccnc2C(C)C)C1 (stereo not drawn) | -14.63%
20 | CN(C)c1ccc(-c2cc(=O)n3c(n2)CCCCC3)cc1 | 163.6%
21 | CC(O)CN1CC(C)(C)CN(C(=O)CCc2ccccc2)CC1=O (stereo not drawn) | 108.2%
22 | COCc1nnc(-c2cccc(C(=O)OC(C)C)c2)o1 | -21.92%

Row | Structure (SMILES) | Percent Effect
23 | COc1ccc(C(O)CNc2c(C#N)c(=O)n(C)c(=O)n2C)cc1 (stereo not drawn) | -9.845%
24 | CCCc1nnc(N2CCN(c3ccccc3Cl)CC2)o1 | 94.38%
25 | C=C(C)COc1cccc(CNC(COC)c2ccnn2C)c1 (stereo not drawn) | 4.309%
26 | Cc1ccc2c(n1)N(Cc1cccnc1)CCN(Cc1cnn(C)c1)C2 | 105.8%
27 | O=C(O)c1cc(-c2cn[nH]c2)cc(S(=O)(=O)N2CCSCC2)c1 | -7.646%
28 | O=C(c1cccnc1N1CCOC(c2ccc(F)cc2)C1)N1CCCC1 (stereo not drawn) | 5.755%
29 | O=S(=O)(CCN1CCOC(Cn2cncn2)C1)c1ccccc1 (stereo not drawn) | -0.6358%
30 | CC(CNC(=O)Nc1ccc(N(C)C)nc1)Cn1cccn1 (stereo not drawn) | 10.01%
31 | O=C1CCCN1CCCC(=O)N1CCCC(Cc2cccnc2)C1 (stereo not drawn) | 77.87%
32 | CCOc1ccccc1C(CC(=O)Nc1ccccc1)NC(C)=O (stereo not drawn) | -7%
33 | Cc1nccn1-c1ccc(NC(=O)C2CCCN2CC2CC2)cc1 (stereo not drawn) | 11.95%
34 | O=C(C[C@H]1[C@H]2CN(C(=O)CO)C[C@@H]12)Nc1cccnc1 | 10.82%
35 | CCOCCCOC(=O)c1ccc2c(c1)[nH]c(=O)n2C | -4.386%
36 | CN(C)C(=O)c1cccc(Nc2cnn(C)c2)c1 | -3.903%
37 | Cc1cnn(C2CN(CC(O)c3ccc4c(c3)OCCO4)C2)c1 (stereo not drawn) | -3.679%
38 | Cc1ccc(-c2nc(CNC(C)CCO)[nH]c2-c2ccccn2)cc1 (stereo not drawn) | 0.0278%
39 | COC(=O)N1CCC2(CC1)CC(c1ccccc1)CN(C)C2 (stereo not drawn) | -13.78%
40 | CC(C)CNC(=O)[C@H]1CCS(=O)(=O)[C@@H]2CN(c3ncccn3)C[C@H]12 | 91.22%
41 | CC(C(=O)Nc1ncccn1)N1CCCN(c2nccs2)CC1 (stereo not drawn) | -8.894%
42 | Cc1noc(C)c1C(=O)N1Cc2ncn(C)c2C(COCC2CC2)C1.O=C(O)C(F)(F)F (stereo not drawn) | 110.4%
43 | Cc1c(C(=O)N2CC(=O)N(C)C2)nnn1-c1cccc2cccnc12 | -0.5272%
44 | COc1ncccc1CNC(=O)c1c[nH]c(=O)c(Br)c1 | -2.261%

Row | Structure (SMILES) | Percent Effect
45 | Cn1cc(CN2CC[C@@H]3O[C@H](C(=O)N4CCOCC4)C[C@@H]32)cn1 | 5.245%
46 | CN(C)c1ccc(CN2C[C@H]3CC[C@@H]2CN(C2CCOCC2)C3)cn1 | 13.91%
47 | CCN(CCC(=O)NC1CC1)Cc1ccc(Cl)s1 | -9.828%
48 | O=C1COc2ccc(S(=O)(=O)NC3CC3)c3c2N1CCC3 | -10.68%
49 | Cn1nccc1C(=O)N1CCN(C(=O)C2CCC2)[C@@H]2CS(=O)(=O)C[C@@H]21 | -1.449%
50 | Cc1ccnc(NC(=O)C2CCCO2)c1 (stereo not drawn) | 0.6753%
51 | CN(C)C(=O)C1SCCc2ccccc21 (stereo not drawn) | -15.52%
52 | COCCN1CCN(Cc2noc(C3CC3)n2)CC1C (stereo not drawn) | -13.95%
53 | CS(=O)(=O)N1Cc2nccn2CC(CN2CCCC2)C1 (stereo not drawn) | -0.3251%
54 | CC(C)(C)CN(CCC#N)C(=O)Cc1ccc(-n2cnnn2)cc1 | -11.58%
55 | Cc1cnn(CCC(=O)N2CCCN(c3ccccc3C#N)CC2)c1 | 106.5%
56 | CN1CCN(C(=O)c2cnn(-c3ccccc3Cl)c2)CC1 | 84.01%
57 | COc1ncccc1CNC(=O)NC1CCOc2ccccc21 (stereo not drawn) | 3.95%
58 | CC(c1cccc(Cl)c1)N(C)CCS(=O)(=O)CCC(N)=O (stereo not drawn) | 6.991%
59 | CCS(=O)(=O)NC[C@]12COC[C@H]1CN(Cc1sccc1C)C2.O=C(O)C(F)(F)F | -13.08%
60 | CCNC(=O)CC1CC2(CCN(C(C)=O)CC2)c2cc(F)ccc21 (stereo not drawn) | -4.484%
61 | CN(C)c1nc(N2CCCC2)nc2c1CCN(C(=O)c1ccco1)CC2.O=C(O)C(F)(F)F.O=C(O)C(F)(F)F | 15.95%
62 | COCCCn1c(CN2CCCC(O)C2)cnc1S(=O)(=O)C1CCCC1 (stereo not drawn) | -2.252%
63 | Cc1cccc(C(=O)N2CCn3cc(CNC(=O)CC4CC4)nc3C2)n1 | 2.995%
64 | CNS(=O)(=O)c1cccc(S(=O)(=O)Nc2ncc(C)s2)c1 | 2.588%
65 | COCCN(C)C(=O)c1nc2c(s1)CCCN2C | 4.068%
66 | Cc1cc2cc(CNC3CCN(S(C)(=O)=O)CC3)oc2cc1C | -4.149%

Row | Structure (SMILES) | Percent Effect
67 | CC(C)c1noc(CCCC(=O)N2CCN(Cc3ccncc3)CC2)n1 | 9.979%
68 | O=C(O)C(F)(F)F.O=C(O)C(F)(F)F.c1csc(CN2CCC3(CCCN3CC3CC3)CC2)n1 | 0.06996%
69 | FC(F)(F)c1[nH]nc2c1CN(Cc1ccccc1)CC2 | -6.07%
70 | O=S(=O)(NCC1CCN(c2cnccn2)CC1)c1c(F)cccc1F | -13.03%
71 | CNC(=O)c1cc(C)n(-c2ccccc2)n1 | 92.62%
72 | COCCN1CCN(CC(=O)N(C)Cc2ccsc2)CC1C (stereo not drawn) | 9.964%
73 | CC(C)c1noc(Cn2ncc3ccccc3c2=O)n1 | -9.946%
74 | CC(C)(CO)Nc1cc(-c2ccncc2)ncn1 | 106.2%
75 | CN1C[C@@H]2CN(C(=O)NCc3ccccc3)CCC[C@]2(C(=O)O)C1.O=C(O)C(F)(F)F | 10.95%
76 | Cc1csc(CNc2cnn(CC(F)(F)F)c2)n1 | 0.5328%
77 | COc1cccc(-c2ncc(CN3CC[C@H]4CC[C@@H](C3)N4)s2)c1 | -2.167%
78 | O=C(CCc1ccccn1)NC1CCCN(C2Cc3ccccc3C2)C1 (stereo not drawn) | 4.048%
79 | CCc1ccc(CN2CCN(c3ccc(C#N)cc3)C(=O)C2)nc1 | -14.58%
80 | Cc1nc(CSc2nc(=O)ccn2C(C)C)cs1 | -10.57%
81 | CCc1ccccc1NC(=O)NCc1nnc(SC)n1C | 130.1%
82 | CC(C)(C)c1ncc(C(=O)NCCNC(=O)Cc2ccccc2)s1 | 94.92%
83 | Cn1nc(CNC(=O)c2ccc3c(c2)OCO3)c2c1CCOC2 | 123.8%
84 | Cn1ccnc1CN1CCN(CC(O)c2ccco2)CC1 (stereo not drawn) | 3.847%
85 | COC(C)c1noc(CN2CCCNCC2)n1 (stereo not drawn) | -0.5202%
86 | Cc1nc(NCCSc2cnn[nH]2)c2cccnc2n1 | 2.11%
87 | CCc1nnc(C2Cc3ccccc3CN2Cc2cc(C)no2)o1 (stereo not drawn) | -1.172%
88 | N[C@@H](Cc1ccccc1)c1nnc(S(=O)(=O)Cc2ccccc2)o1 | 107.1%

Row | Structure (SMILES) | Percent Effect
89 | N#Cc1ccc(N2CCN(c3ncccn3)CC2)c(C(F)(F)F)c1 | 0.2646%
90 | COc1ccc(OC)c(C2CCN(C(=O)C3CCS(=O)(=O)CC3)C2)c1 (stereo not drawn) | -1.419%
91 | COc1ccc(C2=CCN(C(=O)CN(C)CC(N)=O)CC2)cc1 | -8.253%
92 | CN1CCN2CCN(C(=O)c3cc4ncc(CCO)cn4n3)CC2C1 (stereo not drawn) | -4.032%
93 | O=C(N1CCCCC1)N1CCCC1c1nnc2n1CCNC2 (stereo not drawn) | 113%
94 | Cc1ccc(C2CCCCCN2Cc2cn(C)nc2C)s1 (stereo not drawn) | 10.12%
95 | Cc1nnc2n1CC(CNCc1nc(-c3ccsc3)no1)CC2 (stereo not drawn) | -10.67%
96 | O=C(CCn1cc(Cl)cn1)Nc1ncccn1 | -3.476%
97 | Cc1cc(C)nc(NC2CC(=O)N(C(C)(C)C)C2)n1 (stereo not drawn) | -13.08%
98 | COCC(=O)N1C[C@@H](c2cc(O)nc(C)n2)[C@H](c2ccccc2F)C1 | 108.7%
99 | O=C1CCC(C(=O)N2CCOC(Cc3ccc(F)cc3)C2)=NN1 (stereo not drawn) | -6.141%
100 | CCC1CN(Cc2ccccc2)CCN1Cc1nnc(C2CCC2)o1 (stereo not drawn) | 7.114%
101 | CCn1c(C)nnc1CN(C)C1CCN(Cc2sc(C)nc2C)C1 (stereo not drawn) | 1.106%
102 | CC(=O)N1CCOC2(CCCN(Cc3ccc(N(C)C)cc3)C2)C1 (stereo not drawn) | -2.682%
103 | CC(C)CNC(=O)[C@H]1CCS(=O)(=O)[C@@H]2CN(Cc3ccc(Cl)cc3)C[C@H]12.O=C(O)C(F)(F)F | 20.84%
104 | CCOCC(O)CN1CCN(C(=O)c2ccc(OC)cc2)CC1 (stereo not drawn) | 101.3%
105 | CC(=O)N1CCO[C@H]2[C@H](OCCCn3cccn3)CC[C@@H]21.O=C(O)C(F)(F)F | 121.4%
106 | Cc1csc(C(=O)N2CCCC(c3[nH]ncc3S(C)(=O)=O)C2)c1 (stereo not drawn) | 97.17%
107 | Cc1ccsc1[C@@H]1CCN(C(=O)CCc2n[nH]c(C)c2C)C[C@H]1O | 6.25%
108 | NC(=O)c1c[nH]nc1NC(=O)c1ccc(Cl)cc1 | 91.07%
